Here are results for 23 molecules from PubChem BioAssay.

As a reminder, the inhibition is the drop in the measured response relative to a control, in per cent.

The target of test [1] is Protein phosphatase methylesterase 1 (Homo sapiens) (UniProt Q9Y570). Nature of the test: human PME-1 methylesterase inhibition confirmation – biochemical, fluorescence polarization, FP-Rh probe, triplicate (AID 2171).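 Further: 0% = enzyme with DMSO and 100% = wells lacking PME-1.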 Particulars: recombinant PME-1, FP-Rh probe fluorescence polarization; at 5.9 µM; active compounds read high.
Test [2] deals with Nuclear receptor coactivator 3 (Homo sapiens) (UniProt Q9Y6Q9). In words: NCOA3 GAL4-fusion reporter inhibition – cell-based, luminescence, quadruplicate, confirmation (AID 588792;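 active means mean inhibition over 43.08%, the solvent-only control mean plus 3 SD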;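 further: 0% = DMSO treated cells and 100% = gossypol at 36 µM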). To be noted: HEK293 GAL4-SRC3 luciferase reporter, at 3.6 µM, active compounds read high. Background: In a reporter assay the amount or activity of a reporter protein is the signal.
Test [3] deals with transactivating tegument protein VP16 (Human herpesvirus 1), Gal4-VP16 luciferase reporter. Nature of the test: repression of VP16-driven luciferase reporter – cell-based, luminescence, high throughput, counter-screen for SRC3 inhibitor project (AID 588794; in the data active means inhibition above about 30%). To be noted: mammalian cells, at 3.6 µM, active compounds read high.
For test [4], the target named is Nuclear receptor coactivator 1 (Homo sapiens) (UniProt Q15788). In words: NCOA1 GAL4-fusion reporter inhibition – cell-based, luminescence, quadruplicate, confirmation (AID 588820;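 active means mean inhibition above 46.68%, the untreated control wells mean plus 3 SD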;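 further: 0% = DMSO wells and 100% = gossypol 36 µM treated wells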). Particulars: HEK293 GAL4-SRC1 luciferase reporter, at 3.6 µM, active compounds read high.
The nature of test [5]: repression of VP16-driven luciferase reporter – cell-based, luminescence, high throughput, counter-screen for SRC1 inhibitor project (AID 588824; in the data active means inhibition above about 25%). To be noted: cell-based VP16 transactivation luciferase luminescence; at 3.6 µM; active compounds read high.
Test [6] can be described thus: StAR promoter reporter inhibitors, counter-screen for LRH-1 inverse agonist project, cell-based, luminescence, high throughput (AID 651611; in the data active means inhibition above about 28%). Particulars: StAR promoter luciferase reporter counterscreen, at 3.6 µM, active compounds read high. (In general: The purpose of a counterscreen is to sort out artefacts and off-target activity.)
Test [7] addresses Nuclear receptor subfamily 5 group A member 2 (Homo sapiens) (UniProt O00482). In words: NR5A2 activity suppression in reporter cells – cell-based, luminescence, confirmation (AID 651613; in the data active means inhibition above about 42%;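 further: HEK293T cells co-transfected with LRH-1 and StAR promoter luciferase reporter; 0% = vehicle wells and 100% = parental cells lacking receptor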). Particulars: cell-based LRH-1 luciferase reporter, inverse agonism; at 3.6 µM; active compounds read high.
The target of test [8] is Steroidogenic factor 1 (Homo sapiens) (UniProt Q13285). In words: inverse agonism at SF1 nuclear receptor – cell-based, luminescence, high throughput, counter-screen for LRH-1 inverse agonist project (AID 651614; in the data active means inhibition above about 44%;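 further: cells cotransfected with StAR promoter reporter and SF1 expression vector; 0% = vehicle on cells with receptor and 100% = vehicle on cells lacking receptor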). Particulars: cell-based SF1 luciferase reporter, at 3.6 µM, active compounds read high.
A short description of test [9]: compounds suppressing VP16-driven luciferase signal – cell-based, luminescence, high throughput, counter-screen for LRH-1 inverse agonist project (AID 651615; in the data active means inhibition above about 33%). To be noted: Gal4-VP16 luciferase reporter cells, at 3.6 µM, active compounds read high.
In test [10] the test system is transactivating tegument protein VP16 (Human herpesvirus 1). In words: compounds suppressing VP16-driven luciferase signal – cell-based, luminescence, single concentration, counter-screen for SRC2 inhibitor project (AID 652007; in the data active means inhibition above about 36%). Particulars: cell-based VP16 transactivation luciferase reporter, at 8.9 µM, active compounds read high.
For test [11], the target named is Nuclear receptor coactivator 2 (Homo sapiens) (UniProt Q15596). In words: inhibition of GAL4-SRC2 driven luciferase expression – cell-based, luminescence, HEK293, triplicate, confirmation (AID 652008;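 active means mean inhibition above 46.5%, the solvent-only control mean plus 3 SD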;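 further: 0% = DMSO-treated cells and 100% = Gossypol at 36 µM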). To be noted: HEK293 GAL4-SRC2 luciferase reporter, at 8.9 µM, active compounds read high.
Test [12] addresses Oxytocin receptor (Homo sapiens) (UniProt P30559). In words: oxytocin receptor activation, retest of hits – fluorescence, CHO-OTR cells, triplicate, confirmation (AID 434963;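 active means mean activation above about 20% derived from the earlier single-dose screen, limit read from the data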;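 further: peak over minimum fluorescence ratio per well during a 100 second FLIPR read; 0% = DMSO alone and 100% = oxytocin high control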). Particulars: Fluo-8 calcium fluorescence, agonist, at 3 µM, active compounds read high.
Test [13] has as its target Vasopressin V1a receptor (Homo sapiens) (UniProt P37288). In words: activators of vasopressin V1R in CHO cells – cell-based, triplicate, fluorescence, counter-screen for OXTR agonist project (AID 434991;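 active means mean activation over triplicate exceeds the hit threshold set in the earlier primary screen, cut at about 20% in these data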;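 further: peak over basal fluorescence ratio within a 100 second read; 0% = DMSO alone and 100% = 3 nM vasopressin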). To be noted: Fluo-8 calcium fluorescence, at 3 µM, active compounds read high.
For test [14], the target named is Insulin-degrading enzyme (Homo sapiens) (UniProt P14735). In words: cellular IDE Abeta-cleavage inhibition – fluorescence polarization, HEK cells, FAbetaB substrate, confirmation (AID 435028;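 active means mean inhibition across triplicate wells above the cutoff set by the earlier primary insulin-degrading enzyme screen, cut at about 16% in these data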;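 further: 0% = DMSO wells and 100% = 60 µM reference IDE inhibitor Ii1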). To be noted: at 5.59 µM, active compounds read high.
Test [15] is described as follows: HEK cell viability loss – luminescence, cytotoxicity control for IDE inhibitor project (AID 449730; in the data active means inhibition above about 22%;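 further: 0% = vehicle wells and 100% = reference cytotoxic drug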). Particulars: HEK293 cytotoxicity, ATP luminescence; at 5.59 µM; active compounds read high.
Test [16] concerns the target Glutathione S-transferase omega-1 (Homo sapiens) (UniProt P78417). Nature of the test: recombinant GSTO1 blockers, retest – biochemical, fluorescence polarization, triplicate, counter-screen for RBBP9 inhibitor project, confirmation (AID 2176;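 active means inhibition above the primary screen's cutoff, its mean inhibition plus 3 SD, cut at about 35% in these data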;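 further: loss of polarization as inhibitors block binding of rhodamine sulfonate ester activity probe; 0% = GSTO1 with DMSO and 100% = wells lacking GSTO1 enzyme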). To be noted: recombinant GSTO1, probe fluorescence polarization; at 5.96 µM; active compounds read high. A general note: In fluorescence polarisation assays a small probe gives low polarisation when free and higher when bound to something large.

The structures appear in SMILES notation. A number with no mark means an inactive call. This is one part of the list. Calls of active or inactive are those of the source.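 How the source made its calls, unless noted: active means inhibition above the hit cutoff set in the earlier primary screen (cut at about 27% in these data); inactive means the rest.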

Nuclear receptor coactivator 1 (Homo sapiens), sequence (Q15788 whole entry, looked up, the tested form may be a part): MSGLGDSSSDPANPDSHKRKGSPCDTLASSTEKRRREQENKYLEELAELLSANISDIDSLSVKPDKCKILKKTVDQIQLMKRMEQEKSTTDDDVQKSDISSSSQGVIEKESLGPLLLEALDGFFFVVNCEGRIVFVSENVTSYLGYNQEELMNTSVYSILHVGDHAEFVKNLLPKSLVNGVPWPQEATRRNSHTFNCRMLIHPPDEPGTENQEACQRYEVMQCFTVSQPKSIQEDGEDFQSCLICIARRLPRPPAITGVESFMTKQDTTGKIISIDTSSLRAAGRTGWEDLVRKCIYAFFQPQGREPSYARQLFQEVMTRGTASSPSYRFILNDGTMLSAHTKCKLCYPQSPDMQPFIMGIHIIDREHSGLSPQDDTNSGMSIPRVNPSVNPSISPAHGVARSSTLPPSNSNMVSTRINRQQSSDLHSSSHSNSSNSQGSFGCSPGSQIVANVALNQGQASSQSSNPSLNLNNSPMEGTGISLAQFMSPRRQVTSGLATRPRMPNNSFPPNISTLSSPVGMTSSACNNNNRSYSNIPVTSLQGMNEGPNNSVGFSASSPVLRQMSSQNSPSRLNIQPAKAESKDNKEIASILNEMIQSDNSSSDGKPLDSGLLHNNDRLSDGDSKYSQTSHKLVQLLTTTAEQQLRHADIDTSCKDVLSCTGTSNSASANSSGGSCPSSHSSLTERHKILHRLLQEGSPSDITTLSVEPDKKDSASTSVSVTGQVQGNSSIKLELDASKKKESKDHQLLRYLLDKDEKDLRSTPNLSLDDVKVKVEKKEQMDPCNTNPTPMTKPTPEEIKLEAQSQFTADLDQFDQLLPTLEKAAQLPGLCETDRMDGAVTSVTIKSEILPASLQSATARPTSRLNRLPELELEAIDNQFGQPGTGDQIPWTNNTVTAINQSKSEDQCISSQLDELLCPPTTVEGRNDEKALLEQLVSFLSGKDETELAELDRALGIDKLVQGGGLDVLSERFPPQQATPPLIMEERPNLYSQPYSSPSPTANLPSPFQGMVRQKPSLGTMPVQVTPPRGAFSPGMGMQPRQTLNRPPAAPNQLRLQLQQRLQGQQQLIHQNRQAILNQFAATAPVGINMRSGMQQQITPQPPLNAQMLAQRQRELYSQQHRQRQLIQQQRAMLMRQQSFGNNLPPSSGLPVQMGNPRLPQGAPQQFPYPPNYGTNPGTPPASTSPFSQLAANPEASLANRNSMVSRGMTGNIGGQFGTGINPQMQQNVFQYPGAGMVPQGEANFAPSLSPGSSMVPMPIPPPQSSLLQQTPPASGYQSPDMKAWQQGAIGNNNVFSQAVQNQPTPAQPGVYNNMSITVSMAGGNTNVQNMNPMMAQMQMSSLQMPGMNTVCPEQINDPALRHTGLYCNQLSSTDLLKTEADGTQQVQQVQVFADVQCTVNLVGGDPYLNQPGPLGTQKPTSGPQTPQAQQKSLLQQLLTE
Nuclear receptor coactivator 2 (Homo sapiens), sequence (Q15596 whole entry, looked up, the tested form may be a part): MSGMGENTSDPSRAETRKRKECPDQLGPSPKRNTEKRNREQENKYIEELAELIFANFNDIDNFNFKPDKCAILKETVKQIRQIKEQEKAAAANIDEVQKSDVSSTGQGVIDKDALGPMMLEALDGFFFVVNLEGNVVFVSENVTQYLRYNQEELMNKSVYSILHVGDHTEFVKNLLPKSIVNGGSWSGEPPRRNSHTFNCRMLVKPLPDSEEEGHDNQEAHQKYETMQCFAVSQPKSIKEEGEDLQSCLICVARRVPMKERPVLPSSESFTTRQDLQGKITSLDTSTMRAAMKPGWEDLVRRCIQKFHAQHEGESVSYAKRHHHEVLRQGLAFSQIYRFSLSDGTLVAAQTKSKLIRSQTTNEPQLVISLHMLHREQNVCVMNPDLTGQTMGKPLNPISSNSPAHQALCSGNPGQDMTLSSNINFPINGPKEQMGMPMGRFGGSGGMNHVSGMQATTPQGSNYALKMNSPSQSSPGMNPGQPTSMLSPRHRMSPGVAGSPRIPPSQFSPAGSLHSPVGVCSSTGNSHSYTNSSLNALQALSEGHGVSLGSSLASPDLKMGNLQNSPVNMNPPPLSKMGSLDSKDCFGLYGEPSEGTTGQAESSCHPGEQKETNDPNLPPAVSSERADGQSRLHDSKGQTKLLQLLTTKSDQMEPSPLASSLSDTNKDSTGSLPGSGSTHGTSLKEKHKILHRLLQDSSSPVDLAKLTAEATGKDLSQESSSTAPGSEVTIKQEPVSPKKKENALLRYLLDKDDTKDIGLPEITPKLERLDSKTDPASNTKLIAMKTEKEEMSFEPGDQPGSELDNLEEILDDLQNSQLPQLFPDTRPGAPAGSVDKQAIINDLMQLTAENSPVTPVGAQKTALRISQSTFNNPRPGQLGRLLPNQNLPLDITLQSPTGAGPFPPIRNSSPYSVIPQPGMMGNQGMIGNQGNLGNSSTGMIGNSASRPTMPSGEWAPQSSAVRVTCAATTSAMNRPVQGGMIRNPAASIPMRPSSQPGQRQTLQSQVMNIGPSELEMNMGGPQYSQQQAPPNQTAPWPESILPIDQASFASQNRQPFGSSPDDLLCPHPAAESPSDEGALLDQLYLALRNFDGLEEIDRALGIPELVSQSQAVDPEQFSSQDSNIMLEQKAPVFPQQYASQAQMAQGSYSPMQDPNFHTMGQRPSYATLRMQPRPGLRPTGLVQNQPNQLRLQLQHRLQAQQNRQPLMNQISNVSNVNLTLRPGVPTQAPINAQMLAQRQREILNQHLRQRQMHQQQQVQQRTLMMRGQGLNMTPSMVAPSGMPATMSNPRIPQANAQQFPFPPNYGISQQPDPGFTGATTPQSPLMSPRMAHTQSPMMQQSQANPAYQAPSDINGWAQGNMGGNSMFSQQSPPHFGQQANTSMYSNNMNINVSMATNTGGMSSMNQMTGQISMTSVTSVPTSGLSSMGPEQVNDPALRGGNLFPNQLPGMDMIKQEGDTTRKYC
Steroidogenic factor 1 (Homo sapiens), sequence (Q13285 whole entry, looked up, the tested form may be a part): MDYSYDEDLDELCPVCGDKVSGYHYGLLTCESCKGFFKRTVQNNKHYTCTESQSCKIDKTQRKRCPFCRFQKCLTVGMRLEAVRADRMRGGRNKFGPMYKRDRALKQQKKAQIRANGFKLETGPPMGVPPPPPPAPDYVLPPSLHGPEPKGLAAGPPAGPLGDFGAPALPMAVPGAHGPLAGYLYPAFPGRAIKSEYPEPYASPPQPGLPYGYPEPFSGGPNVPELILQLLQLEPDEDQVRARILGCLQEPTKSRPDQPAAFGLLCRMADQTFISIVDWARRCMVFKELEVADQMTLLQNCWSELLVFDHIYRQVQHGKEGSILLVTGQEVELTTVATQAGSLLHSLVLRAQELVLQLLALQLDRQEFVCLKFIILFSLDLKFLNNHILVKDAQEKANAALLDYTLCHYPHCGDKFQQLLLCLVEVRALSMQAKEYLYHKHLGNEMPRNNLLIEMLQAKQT
Protein phosphatase methylesterase 1 (Homo sapiens), sequence (Q9Y570 whole entry, looked up, the tested form may be a part): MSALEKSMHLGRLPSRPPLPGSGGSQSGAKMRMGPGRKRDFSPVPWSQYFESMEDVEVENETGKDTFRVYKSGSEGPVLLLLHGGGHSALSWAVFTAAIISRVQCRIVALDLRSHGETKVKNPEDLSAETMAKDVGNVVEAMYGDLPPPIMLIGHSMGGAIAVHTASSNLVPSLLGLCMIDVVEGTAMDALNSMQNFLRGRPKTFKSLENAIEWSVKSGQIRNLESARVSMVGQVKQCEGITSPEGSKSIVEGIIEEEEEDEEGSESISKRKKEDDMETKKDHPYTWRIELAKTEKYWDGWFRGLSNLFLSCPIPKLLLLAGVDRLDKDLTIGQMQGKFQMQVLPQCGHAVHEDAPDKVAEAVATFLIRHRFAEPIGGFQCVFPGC
Nuclear receptor subfamily 5 group A member 2 (Homo sapiens), sequence (O00482 whole entry, looked up): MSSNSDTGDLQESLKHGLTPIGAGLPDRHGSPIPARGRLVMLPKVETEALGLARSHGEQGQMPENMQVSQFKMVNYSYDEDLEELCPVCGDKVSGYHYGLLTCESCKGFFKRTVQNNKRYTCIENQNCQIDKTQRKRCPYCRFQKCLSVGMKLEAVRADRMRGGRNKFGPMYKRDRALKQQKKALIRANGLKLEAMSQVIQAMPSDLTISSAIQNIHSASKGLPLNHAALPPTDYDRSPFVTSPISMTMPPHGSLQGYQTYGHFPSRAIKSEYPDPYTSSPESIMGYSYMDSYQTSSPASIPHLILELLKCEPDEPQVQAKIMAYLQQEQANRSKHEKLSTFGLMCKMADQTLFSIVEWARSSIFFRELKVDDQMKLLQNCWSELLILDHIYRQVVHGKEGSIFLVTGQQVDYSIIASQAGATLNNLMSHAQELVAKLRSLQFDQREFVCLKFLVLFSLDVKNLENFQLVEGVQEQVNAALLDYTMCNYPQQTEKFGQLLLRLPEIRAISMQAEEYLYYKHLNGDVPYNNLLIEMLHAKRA
Vasopressin V1a receptor (Homo sapiens), sequence (P37288 whole entry, looked up): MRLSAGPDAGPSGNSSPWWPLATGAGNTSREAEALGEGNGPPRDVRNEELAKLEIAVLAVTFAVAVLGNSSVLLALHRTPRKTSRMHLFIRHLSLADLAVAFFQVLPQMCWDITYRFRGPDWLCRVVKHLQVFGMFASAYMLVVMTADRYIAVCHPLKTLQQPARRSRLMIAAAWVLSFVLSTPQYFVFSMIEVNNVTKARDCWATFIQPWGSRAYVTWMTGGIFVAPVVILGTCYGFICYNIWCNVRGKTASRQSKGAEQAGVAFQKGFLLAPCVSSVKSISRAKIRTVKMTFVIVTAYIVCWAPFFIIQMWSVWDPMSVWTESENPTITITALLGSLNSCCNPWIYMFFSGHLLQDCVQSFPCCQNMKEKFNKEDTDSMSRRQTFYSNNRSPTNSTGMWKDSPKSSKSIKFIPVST
Glutathione S-transferase omega-1 (Homo sapiens), sequence (P78417 whole entry, looked up): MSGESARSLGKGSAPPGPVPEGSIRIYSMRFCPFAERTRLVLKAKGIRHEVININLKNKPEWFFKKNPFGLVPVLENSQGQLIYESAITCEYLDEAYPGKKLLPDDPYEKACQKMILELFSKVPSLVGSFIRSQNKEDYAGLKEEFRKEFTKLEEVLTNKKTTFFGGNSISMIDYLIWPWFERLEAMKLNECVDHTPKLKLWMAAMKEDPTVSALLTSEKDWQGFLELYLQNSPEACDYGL

In the case of `Brc1ccc(N/N=C(/N=Nc2nn[nH]n2)c2ccccc2)cc1`, the results for the inhibition in test [1], in [2] and in test [3] were 57.1% (active), 83.2% (active) and 80.2% (active), respectively.

`CCNc1ccc2noc3c2c1C(=O)c1ccccc1-3`: the inhibition in test [1] was 87.6% (active).

`COc1cccc2c1C(=O)c1c(O)c3c(c(O)c1C2=O)C[C@@](O)(C(=O)CO)C[C@@H]3O[C@H]1C[C@H](N)[C@H](O)[C@H](C)O1`: the inhibition was 36.3% (active) in [1], 49.7% (active) in test [2] and 87.7% (active) in [3].

Consider `COc1ccc(/C=N/NC(=S)Nc2ccccc2[N+](=O)[O-])cc1O`, for which the inhibition in test [1] was 43.4% (active); in test [2] it was -21.4%; in test [3] it was -47%; in test [4] it was -91.8%; in test [5] it was -70%.

Regarding `O=c1[nH]c(N/N=C\c2ccc3c(c2)OCO3)nc2ccccc12`, the inhibition in test [1] is 24.6%.

`COc1cccc(N2CCN(c3ncnc4c3[nH]c3ccc(F)cc34)CC2C)c1` (centres undefined): the inhibition in test [1] is 26.7% (active); in [2] it was 95.2% (active); in [3], 93.4% (active); in test [4], 86.7% (active); in test [5] it was 91.8% (active); in test [6] it was 93.4% (active). Further, the inhibition in test [7] is 108% (active); in [8] it was 97.8% (active); in test [9], 97.2% (active); in test [10], 95.4% (active); in [11] it was 99.5% (active).

Take `C/C(=N\Nc1cccc([N+](=O)[O-])c1)c1ccccc1O`: the inhibition in test [1] was 39.4% (active).

Consider `Cn1nc(-c2ccccn2)nc2c(=O)n(C)c(=O)nc1-2`, for which the inhibition was 45.9% (active) in test [1]; 74.8% (active) in test [2]; 62% (active) in [3]; 3.11% in [4]; 53.1% (active) in test [5]; 56.7% (active) in test [6]. In addition, the inhibition in test [7] was 58.9% (active); in test [8], 73.7% (active); in test [9], 75.1% (active); in test [10], 13.4%; in test [11], 70.7% (active).

Take `Nc1ccc2c(c1)C(=O)C(=O)c1ccccc1-2`: the inhibition in test [1] is 36.4% (active); in test [2], 96.7% (active); in test [3], 95.3% (active); in [4], 87% (active); in test [5], 93% (active); in test [6], 98.5% (active). The inhibition was 110% (active) in test [7]; 98.9% (active) in test [8]; 99.1% (active) in test [9]; 97% (active) in test [10]; 98.8% (active) in test [11].

For the molecule `COC(=O)c1cc(C)nc2c1C(=O)C(=O)C=C2N1CCOCC1`, the inhibition is 40% (active) in [1]; 69.5% (active) in test [2]; 54.7% (active) in [3]; -43.5% in test [4]; 52.3% (active) in test [5]; 54.2% (active) in test [10]. For the same molecule, the inhibition in test [11] was 99.2% (active).

`N#C/C(=C/c1ccc(N2CCCCC2)o1)C(=O)NCCc1c[nH]c2ccccc12`: the inhibition in test [1] is 22.2%; in test [14], 150% (active); in test [15], 5.73%. The activation in test [12] is 33.6% (active); in test [13], 52.1% (active).

`Cc1ccc(C(C)C)c(OCc2ccc(C(=O)N/N=C/c3cccc(O)c3O)cc2)c1`: the inhibition in test [1] was -4.31%; in test [2], 56.2% (active); in [3], 32.4% (active); in test [4], 40.4%; in test [5] it was 27.9% (active); in test [10], 34.8%. In addition, the inhibition in test [11] was 83.9% (active).

`O=C1C(Nc2ccccc2)=C/C(=N/S(=O)(=O)c2cccs2)c2ccccc21`: the inhibition in test [1] is 35.5% (active); in test [2], 79.7% (active); in test [3], 59.4% (active); in [4] it was 44.6%; in test [5], 75.7% (active).

`CSC[C@@H]1NC(=S)N(c2ccc(C)cc2)C1=O`: the inhibition in [1] is 38% (active).

For the molecule `C1=C(CCNc2ncnc3c2[nH]c2ccccc23)CCCC1`, the inhibition is 29.3% (active) in [1]; -12% in test [6]; 36% in [7]; 41.4% in test [8]; 37.5% (active) in [9].

In the case of `O=[N+]([O-])c1ccc(-c2nc(-c3cccs3)c(-c3cccs3)[nH]2)cc1`, the inhibition in test [1] was 21.5%; in test [6], 15.5%; in test [7] it was 59.5% (active); in test [8], 50.8% (active); in test [9], -8.61%.

As for `CCCCn1c(NS(=O)(=O)c2ccccc2)c(S(=O)(=O)c2ccc(C)cc2)c2nc3ccccc3nc21`, the inhibition is 11.6% in [1]; 15.2% in [6]; 19.7% in [7]; 24.9% in [8]; -6.99% in [9].

In the case of `CN1CCN(c2ccc(NC(=O)c3ccc(-c4ccc(Br)cc4)o3)cc2)CC1`, the inhibition is 37.4% (active) in test [1]; 0.51% in [6]; 52% (active) in test [7]; 50.9% (active) in test [8]; 13.1% in [9].

Take `CC(C)CC[n+]1ccn(C2=C([O-])c3ccccc3C(=O)/C2=N\S(=O)(=O)c2ccccc2)c1`: in test [16], the inhibition is 68.2% (active).

For `Nc1ccc2oc(-c3cc(Br)ccc3Cl)nc2c1`, the inhibition in test [1] was 9.02%; in test [6], -34.3%; in [7] it was 45.4% (active); in test [8], 32.9%; in [9] it was -44.9%.

Consider `CCCn1nc([N+](=O)[O-])c(C(C#N)c2nc3ccccc3s2)c(Cl)c1=O` (centres undefined), for which the figures for the inhibition in test [1], in [10] and in test [11] were 28.7% (active), 20.4% and 20.3%, respectively.

As for `CN(c1ccccc1)S(=O)(=O)c1ccc(NC(=O)c2nc(S(C)(=O)=O)ncc2Cl)cc1`, the inhibition in [1] is 24.2%; in test [10], 94.3% (active); in test [11], 77.3% (active).

For `CN(C)S(=O)(=O)c1cccc(NC(=S)N/N=C/c2cc(Br)ccc2O)c1`, the inhibition in [1] is 16.8%; in test [2], 55.4% (active); in test [3], 59.2% (active); in [10] it was -15.5%; in test [11], 24.2%.
